Results from the supplement of paper PMC12632987.
The full ranking holds about 4,500 sequences; the median of “median log2 fold change of GCK-ALFA target abundance (FLAG IP / Myc IP barcode read proportion)” is about 0.078, and the lowest 2% start at about -0.6. Many of the other results were omitted from the sample, so the lowest values are more common in it than they were.

B1: GBRAP_35_5547 (protein)
chain: DPETETVEMLLNTMEDIVLALPDVSPEDLETLTKHLIDLANLAIEEKPKNKELLERLIKALEEAIKIVEASDLPEEVKAELLKELEKARKEAEKLLEKVK
B2: GBRAP_35_5544 (protein)
chain: MEEEETVEMLLNTMEDIVLALPDVSPEEQLILTKHLIKLAKLAIEEKPKNKELLKRGIEALKEAIKIVKESDLPEEEKEKLLKELEEAKEKFEKLLKKVE
B3: GBRAP_35_5545 (protein)
chain: DFDEETVEMLLNTMEDIVLALPDVSPEEKLILARHLIDLAEKAIEEKPKNVELLKRGIEVLERAIEIVKASDLPEEEREELIERLEEVKEKFEKLLKENE
B4: GBRAP_128_3307 (protein)
chain: MDEELLEEARELIERLKEADEEEAAELVREIAELLEKATPEEREEIAELFEEALKELSAEKLDVVADTLRELIPKATPETANVLADLQVEALNLAEEKEE
B5: GBRAP_160_4379 (protein)
chain: SEELKELKEEVKKLKEEFKEEAKDLSTAEVRTLAIGVLSEIAALVWSNEAVSEETKDKIMKIIDDAIAKIRANADASPEEIVAIVTEAFDKIIELIEKEE
B6: GBRAP_125_3112 (protein)
chain: NMEEILEALRIILKALGFDEEEIEEAVRLAREYGIKGTMIAAALALGWEEVAELLEKLSEEEVKEALLRTAEKIKENPELTPEEVKELLKEVLKEILEKK
B7: GBRAP_11_2866 (protein)
chain: NKEKLKEIAELLEKLIEVLERLLEEGVDNEELREEALKLAKEILELVKKYSDEADVKLAEYALELLEKAEEDPANAEQYVQEALAFARVLLGNVLLRIDE
B8: GBRAP_52_6101 (protein)
chain: AAAEAEALVERLLALVRAGREAEARAEAAALAAEMDEARLRVLTEALAARARAAAPEDLDAVWRLAELLADELEAAGWPDVLVDDLLAATAAALYERELA
B9: GBRAP_128_3576 (protein)
chain: SDEEILEKAKELIKKIIESDVEEAKKYAEELAKLLKEADPETREKIVELILEALPKLSVEKLEVLADVFREQRPKADPETANLLAEIEVEALNEAVEKEE
B10: GBRAP_166_4948 (protein)
chain: SLEEVIEETREFIRELAERMKTLNDEERLDALIEIAERLEEARKAGVSEEDLLELVREALELVKEAGGSVEQFVGALDMFVDLDEEELDKVAEIAEEVKA
B11: GBRAP_137_3672 (protein)
chain: MIDAKIEIEDGLAYAELTYKGSLEEAKKAAEIAEEIAGKIPGIAISTKVDEDGTLTIDLGGTLEQIMKFLKELAKALNVTINVTIKDLDTGETTKETIKA
B12: GBRAP_160_4310 (protein)
chain: KEELEALKKEVKEIFEEAKKLIEGETKEQQKAIVKVALGEVILLAFESPAITEEAEEKIAEIADEAIATLDANPDLTTEEIKKLLEEAEKKILELIEKLK
B13: GBRAP_74_6571 (protein)
chain: MEKYTKEMKAAAAAGDVKKAIKIVEEMIEKGIKKVSAEFLNALATIAEKHLPKATPEEQERFIDAASELVDLVLESEQDEETYKALNKLITALYEAELAR
B14: GBRAP_57_6475 (protein)
chain: MERLKAVEEAAERALALIDARAPREEILAAVRELAELLSEETLRDVLLIADPEAPEDLSKEEAIARLVALAAAYLDAGDYDGLRRLVELMLGTAEMDFEE
B15: GBRAP_39_5697 (protein)
chain: EREEEAEDTFSYLEAIGAKYQVEEKISLEEARERTRELAERFIKEHPEIAEVLKELLELAEKAGDLAILALLGLLLRAEEGTPLEEIKKDAELLIEYLKS
B16: GBRAP_125_2965 (protein)
chain: SEEEALEALAIIAKALGFDEDEVEEAVELARRFGLKKTLIALFLAEGYEEVADLVEKLTEEEAREVAKKLAEEIKKNPELTPEEVVELAKKLFEEVIAKK
B17: GBRAP_80_6822 (protein)
chain: MEEELEANLKALEAVDPEIAKIVREIVEIARELGVPLETLVRLAKAILELAKVDKEKARELAEELLEELREEREEGDREGALAELVDAESEALLEVEELE
B18: GBRAP_184_5158 (protein)
chain: KVLERTIEADNLEELKKKLKEIKEEAAKTKADLIVVLNLKELTKEMLETALSTLGEIKKEGLAPSITLLIENEMNDEQIDFALKLADEAGVTLVVAIPDE
B19: GBRAP_160_4463 (protein)
chain: KEEVKEAVEELRERVEEVLEDSENMSPEQILLAVAVEVGSSLLEWEEEGKISDEQAEILAKAIDELLRLAKEEKNASPEEAKKRAREIVEKAAKEILAAA
B20: GBRAP_78_6736 (protein)
chain: EIEELIDKALEELNRAARLAQQFPLEEQTELLDLIIDASTLLEEAEEEGFDLKLLEEALKKLKEALKLAKKLKTPLAEKLAKELEEAIKLVEKAIKLVKE
B21: GBRAP_128_3567 (protein)
chain: STAAAVAQARALLEAIKAGDAATRRAAAEALVALLAAADPETREAITAEILERLPELSAEDLEVLADVFRAARPAADPATAEALAEIQVEALNEREEKEE
B22: GBRAP_35_5597 (protein)
chain: DTDQLAVDSLIDMIEATIEGIPELPVDTLVSITNLLIKDAEELRKQLKNNVEALERIAKALEKLKEALKKHHGDNPKVQETIEKVEKAIKELKEQAKKAL
B23: GBRAP_184_5332 (protein)
chain: KTLEVHIENLPIEEIIKKVEEAAKKAAEEGADLLISIDASGYSIEEIIELIKKIGEIAKKYGVKNVTLGIDKEVNEEEADKLIEEADKYGIRLVLPLKDE
B24: GBRAP_184_5329 (protein)
chain: KTLEVHIENLPIEEIKKKVEEALKEAAAQGAALSIYIDASGYSIEEIKELIEYIGELAKKYGVKDVTLGIDKAVNEEEADILIEIADKYGIRLVLPLEDE
B25: GBRAP_83_6990 (protein)
chain: KEKITVAANGDDIEEAAEIVIDLTKEEGYEVDVEIIATKEDWEKVLEMVERLAEAGIETDITVLAEGITEEEAKEKQKELEEIAKEHGVNINVKVYAIEP
B26: GBRAP_83_6970 (protein)
chain: MEKVDVVTTPDHVEEAAEAARDLAEEEGYEVTVILVGSPEEVLKSAEIVAEKLKDIKNVSIRAAVRGVRKEEAEKTKKKLEEIGKKYGLKVEFDAELIEE
B27: GBRAP_106_2555 (protein)
chain: SEEEKFEKLIKESREEAEKEIADTRAWLAARRDQLTPEEIRAIETYTKKYLVAKILHKAIEAGFITKEEAEEILKEALSKTDFTPEEAVKFTLEKIKELY
B28: GBRAP_160_4809 (protein)
chain: MEKAEKLLEEARKDLLETAEASKDLPIEDRARLLEAEGYTSILDFEEELNISDETEEKLAQVVDDLVATLLANPDLSDEEVLALVEEAAEKMKEIVKEEV
B29: GBRAP_160_4810 (protein)
chain: KEKAEKLMEEARKDLLETAEASADLPIEDRARLLEAEGYTSILDFEEELNISDETEEELDEVVDDLVARLLANPDLSREEVLALVEEAVERMKEIVEKEV

Target: GABARAP, O95166
Experiment: median log2 fold change of GCK-ALFA target abundance (FLAG IP / Myc IP barcode read proportion) (log2 ratio); each designed protein is fused to an ALFA-tag nanobody in HEK293 cells to bring the named protein to FLAG-tagged glucokinase (GCK); Myc marks an untargeted standard; higher = target protein stabilised (more abundant)
Conditions: target protein: 3xFLAG-MCP-GCK-ALFA reporter; HEK293 landing pad (RPLP)
Procedure: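 LABEL-seq trans screen in HEK293 landing-pad cells. Each de novo designed 100-aa effector handle, binding the indicated effector (E3 ligase, DUB or autophagy protein), is fused to a constant NbALFA target handle and induced with 2 ug/mL doxycycline. A FLAG-MCP-GCK-ALFA target and a Myc-MCP standard reporter were transfected, and after 48 h circRNA barcodes were recovered by anti-FLAG and anti-Myc IP and sequenced. The value is the median across barcodes (at least 3 per design) of log2(FLAG/Myc read-proportion ratio), with the two transfection replicates pooled. Negative values mean degradation and positive values mean stabilisation of the target.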

Chain of GABARAP, O95166 (O95166 whole entry, the tested form may be a part): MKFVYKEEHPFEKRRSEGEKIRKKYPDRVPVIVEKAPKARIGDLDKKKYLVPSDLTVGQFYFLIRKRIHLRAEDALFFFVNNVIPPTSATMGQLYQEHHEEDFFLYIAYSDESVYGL

Binder	median log2 fold change
B1	0.0216
B2	-0.612
B3	0.127
B4	0.0926
B5	0.234
B6	-0.66
B7	-0.0773
B8	-0.279
B9	0.00207
B10	0.0139
B11	0.117
B12	-0.615
B13	-0.298
B14	0.257
B15	0.186
B16	-0.872
B17	-0.574
B18	-0.0197
B19	-0.697
B20	-0.0442
B21	0.197
B22	0.00193
B23	-0.598
B24	-0.086
B25	-0.0785
B26	0.197
B27	-0.507
B28	-0.35
B29	-0.669
